From PubChem BioAssay
Sampled rows, rich in hits. Any-hit rate of the full collection: about 3.8%.
B2AR ag = beta2AR agonists driving receptor internalization, primary screen, cell-based, FAP fluorogen, flow cytometry | 340,000 compounds, 0.43% hits | Am2.2-beta2AR cells | Beta-2 adrenergic receptor (Homo sapiens), P07550 | AID 504454, 2011 | response, % (concentration not given with the values);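 active means response above a set limit, near 3 SD of response in nonfluorescent compounds, cut at about 42% in these data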
Target sequence (P07550 whole entry, looked up): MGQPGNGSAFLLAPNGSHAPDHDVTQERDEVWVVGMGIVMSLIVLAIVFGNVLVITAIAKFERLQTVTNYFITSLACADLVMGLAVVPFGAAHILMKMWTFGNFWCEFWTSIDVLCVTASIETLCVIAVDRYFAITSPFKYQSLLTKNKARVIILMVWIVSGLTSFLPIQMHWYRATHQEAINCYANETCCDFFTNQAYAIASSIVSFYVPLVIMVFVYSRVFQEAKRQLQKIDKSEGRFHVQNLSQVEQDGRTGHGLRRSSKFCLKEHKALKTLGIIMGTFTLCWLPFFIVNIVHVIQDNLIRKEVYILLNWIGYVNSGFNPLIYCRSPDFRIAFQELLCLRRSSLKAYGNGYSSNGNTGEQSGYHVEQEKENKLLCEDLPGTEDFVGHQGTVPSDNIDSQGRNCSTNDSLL
TIM10 inh = growth inhibitors of isogenic TIM10 control yeast, primary screen, counter-screen for tim10-1 yeast inhibitor project, luminescence, uHTS | 330,000 compounds, 1.4% hits | S. cerevisiae TIM10 strain growth, BacTiter-Glo luminescence, 24 h | AID 463195, 2010 | inhibition, % at 10 µM;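 active means inhibition of 40% or more at the single tested concentration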;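 further: wild-type TIM10 isogenic control strain grown at permissive 25 °C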
tim23-1 inh = growth inhibitors of tim23-1 mutant yeast, primary screen, luminescence, uHTS | 330,000 compounds, 1.3% hits | S. cerevisiae tim23-1 growth, BacTiter-Glo luminescence, 24 h | inhibition, % at 20 µM;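 active means growth inhibition of the mutant yeast at or above 50%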;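 further: temperature-sensitive mutant grown at 25 °C; plate controls were DMSO-treated mutant yeast for no effect and medium wells lacking yeast for full effect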
PfHsp90 set2 = growth inhibition of PfHsp90-expressing yeast, primary screen, antimalarial PfHsp90 inhibitor project, S. cerevisiae, BacTiter-Glo luminescence, single point, set 2. BacTiter-Glo ATP, 48 h; yeast lacking PDR1 and PDR3 efflux regulators. inhibition, % at 9.4 µM. 310,000 compounds, 0.32% hits;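 active means every replicate shows inhibition above about 80%, whatever the replicate mean, limit read from the data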;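 further: 0% = DMSO neutral controls and 100% = 20 µM radicicol positive controls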
tim10-1 inh = growth inhibitors of tim10-1 mutant yeast, primary screen, luminescence, uHTS; S. cerevisiae tim10-1 ts strain growth, BacTiter-Glo, 24 h; inhibition, % at 20 µM; 330,000 compounds, 2.2% hits; AID 463190, 2010;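 active means inhibition of at least 40%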;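 further: mutant grown at 25 °C; 0% = DMSO wells with yeast and 100% = wells holding no yeast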
tim10-1 conf = growth inhibitors of tim10-1 mutant yeast, confirmation, single concentration, luminescence, S. cerevisiae | inhibition, % at 20 µM | S. cerevisiae tim10-1 ts strain growth, BacTiter-Glo, 24 h | AID 463213, 2010 | 7,400 compounds, 56% hits | shares compounds with tim10-1 inh;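 active means inhibition of yeast growth at or above a set limit in either of two repeat tests at 20 µM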;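 further: tim10-1 mutant grown at permissive 25 °C to find synthetic lethal compounds; 0% = DMSO yeast wells and 100% = medium wells without yeast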
TIM10 conf = growth inhibitors of wild-type TIM10 yeast, confirmation, counter-screen for tim10-1 synthetic lethality project, single concentration, luminescence, S. cerevisiae | shares compounds with TIM10 inh | S. cerevisiae tim10 strain growth, BacTiter-Glo luminescence, 24 h | inhibition, % at 10 µM | 4,600 compounds, 63% hits | AID 463215, 2010;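 active means inhibition of yeast growth at or above a set limit in either of two replicates at 10 µM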;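 further: this counterscreen used the strain with wild-type TIM10; 0% = yeast with DMSO and 100% = medium wells lacking yeast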
An asterisk follows results filed as active; . = no result shown; ! = not confirmed by another sample.

SMILES | B2AR ag | TIM10 inh | tim23-1 inh | PfHsp90 set2 | tim10-1 inh | tim10-1 conf | TIM10 conf
CCC(/C=C1\Sc2ccc(OC)cc2N1CC)=C\c1sc2ccc(OC)cc2[n+]1CCCS(=O)(=O)[O-] | -16 | 45* | 33 | 21 | 50* | 43* | 13
CCOc1ccc(N(CC(=O)NCCSCc2ccc(Cl)cc2)S(C)(=O)=O)cc1 | 0 | 8 | 11 | 1 | 11 | . | .
CCOC(=O)C1(S(=O)(=O)c2ccc(Cl)cc2)CCN(Cc2ccc(Cl)cc2)CC1 | -1 | 42* | 49 | 0 | 48* | 28 | 34*
CN(C(=S)Nc1ccc(SC(F)F)cc1)C(c1ccccc1)c1ccccc1 | 3 | 42* | 19 | 3 | 19 | . | 40*
CC(C)CNC(=O)c1ccccc1N(Cc1ccccc1)S(C)(=O)=O | -1 | 8 | 13 | -6 | 15 | . | .
COc1ccc(-c2csc(Nc3ccc(C)cn3)n2)cc1OC | -1 | 11 | 24 | -8 | 6 | . | .
COc1ccccc1C(=O)COC(=O)c1cc([N+](=O)[O-])ccc1N1CCOCC1 | 10 | -99 | -18 | -120 | 0 | . | .
CC1=CC(C)(C)NC(=S)N1c1ccc(N(C)C)cc1 | 2 | . | . | 11 | . | . | .
COc1ccc(C(OCC(O)CN2CCC(O)CC2)c2ccc(OC)cc2)cc1 (stereo unspecified) | 2 | 8 | -2 | 13 | -8 | . | .
Oc1ccc(-c2nc3cnccn3c2Nc2ccc3c(c2)OCCO3)cc1 | 0 | -3 | -8 | -17 | 4 | . | .
COc1ccc(NCc2nnc(SCc3ccc(Cl)cc3)n2-c2ccccc2)cc1 | -5 | 54* | 50 | -12 | 52* | 39* | -24
C/C(=N\NC(=S)NCc1ccccc1)c1ccc2c(c1)OCCO2 | -21 | 46* | 49 | 8 | 43* | 49* | 39*
Cc1cn(C2CCCO2)c(=O)nc1N (stereo unspecified) | -5 | . | . | -5 | . | . | .
O=C(/C=C/c1cccc(Cl)c1)Nn1c(-c2cccs2)nc2ccccc2c1=O | 3 | 43* | 36 | 14 | 45* | 36* | 25
COc1ccc(NC(=O)C2CCN(S(=O)(=O)c3cccc4cccnc34)CC2)cc1 | -15 | 3 | 0 | -11 | -11 | . | .
Oc1ccc(Cl)cc1-c1cc(-c2cccc(Br)c2)n[nH]1 | 9 | 53* | 49 | -35 | 48* | 37* | 49*
CN1c2ccccc2Oc2nnc(N3CCN(Cc4ccccc4)CC3)cc21 | 0 | 75* | 47 | -2 | 41* | 54* | 44*
O=C(OCc1c(-c2ccccc2)ncc2ccccc12)c1ccccc1C(F)(F)F | -2 | 3 | 24 | -17 | -5 | . | .
O=S(=O)(c1ccccc1)C1CC1(c1ccccc1)c1ccccc1 (stereo unspecified) | -2 | . | . | -46 | . | . | .
COc1cccc(-c2nn3c(-c4ccco4)nnc3s2)c1 | -11 | 47* | 50 | -23 | 52* | 55* | 19
N/C(=N\OC(=O)CC1CCCCC1)c1cccc(Br)c1 | 4 | 73* | 41 | -7 | 62* | 67* | 62*
COc1ccc(N2CCN(C(=O)c3ccc4nc(N5CCCCC5)sc4c3)CC2)cc1 | -4 | 40* | 38 | -5 | 44* | 34* | 33*
COC(=O)COc1ccccc1C(N)=O | 2 | -5 | 10 | 12 | -2 | . | .
Cc1ccc2nc(-c3ccc(Br)o3)oc(=O)c2c1 | 0 | 48* | 50 | -1 | 41* | 35* | 33*
COc1ccc(-n2nc3c(c2NC(=O)CCCl)CSC3)cc1 | 0 | 11 | 4 | 3 | -10 | . | .
SMILES | B2AR ag | TIM10 inh | tim23-1 inh | PfHsp90 set2 | tim10-1 inh | tim10-1 conf | TIM10 conf
COc1cccc(N2CCN(C(=O)c3cc4c(=O)n(Cc5ccccc5)ccc4nc3C)CC2)c1 | 4 | 8 | 10 | 5 | 14 | . | .
CC(C)c1ccc(NC(=O)C2CCCCN2S(=O)(=O)c2ccccc2)cc1 (stereo unspecified) | 5 | 18 | 37 | -14 | 17 | . | .
COC(=O)c1ccccc1NC(=S)NC(=O)COc1ccccc1Cl | 4 | 42* | 34 | . | 42* | 24 | 32
Cc1ccc2c(c1)-c1nc3ccccc3cc1C2=NC1CCCCC1 | 5 | . | . | 26 | . | . | .
CC(C)(C)c1ccc(-c2cc(-c3ccccc3O)[nH]n2)cc1 | 15 | 41* | 43 | 21 | 49* | 42* | 22
CO/N=C/c1ccc(Sc2ccccc2N)c([N+](=O)[O-])c1 | 5 | 44* | 29 | -13 | 49* | 35* | 25
COc1ccc(N2CCN(C(=O)CNC(=O)c3cccc(Br)c3)CC2)cc1 | -4 | 11 | 17 | -27 | 9 | . | .
CCN(CCn1cccn1)C(=O)C1CCC(=O)N(CCc2cccc(F)c2)C1 (stereo unspecified) | 1 | -8 | -3 | -15 | -16 | . | .
COc1cccc(/C=C2\N=C(c3c(-c4ccccc4)noc3C)OC2=O)c1 | 5 | 47* | 49 | 7 | 40 | . | 25
CCCCN(CC)CCCNC(=O)c1cc2cc3ccc(OC)cc3nc2o1 | 1 | 66* | 47 | 2 | 43* | 44* | -21
NS(=O)(=O)c1ccc(CCNC(=O)CSCC(=O)Nc2ccc(Cl)cc2)cc1 | 5 | -4 | -6 | . | -7 | . | .
O=C(Nc1ccc(OC(F)F)cc1)Nc1cccc(C(F)(F)F)c1 | 8 | 63* | 44 | 17 | 57* | 51* | 52*
O=C1NC(=O)/C(=C\c2ccccc2OCc2ccccc2)S1 | 7 | 43* | 46 | 0 | 45* | 33* | 29
COCCn1c(SCC(=O)Nc2ncc(C)s2)nc2sc3c(c2c1=O)CCC3 | . | 5 | 19 | . | 31 | . | .
Cc1cccc2sc(N(CCCN(C)C)C(=O)c3ccc(S(=O)(=O)N4CCc5ccccc5C4)cc3)nc12 | 46* | 40* | 20 | -30 | 41* | 16 | 22
CCCC1CC(C)(c2csc(Nc3ccc(OCC)cc3)n2)OC1=O (stereo unspecified) | 2 | 48* | 48 | -12 | 40* | 30 | 46*
Fc1ccc(CNc2nc(-c3ccccc3)nc3ccccc23)cc1 | -11 | 17 | 21 | -25 | -3 | . | .
